PI5P4Ka inh: qHTS for Inhibitors of phosphatidylinositol 5-phosphate 4-kinase (PI5P4K); PI5P4Kalpha enzyme, ADP-Glo luminescence, 60 min; active compounds read low; AID 652105, 2013; max response, %; Phosphatidylinositol 5-phosphate 4-kinase type-2 alpha (Homo sapiens), P48426; actives 1.2% (n = 330,000); active means max response of -50% or lower; inconclusive means between -30% and -50%; inactive means -30% or higher; further: value at the top dose of about 77 µM
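Reactions run in 0.038 M HEPES pH 7.4, 0.28 mM EGTA, 0.1% CHAPS and 5% DMSO, with PI5P4Kalpha, substrate, compound and 5 microM ATP final, one hour at room temperature. Readout is ADP-Glo luminescence.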
Six1-Eya2 inh: qHTS Assay for Inhibitors of the Six1/Eya2 Interaction; actives 0.56% (n = 360,000); Homeobox protein SIX1 (Homo sapiens) + Protein phosphatase EYA2 (Homo sapiens), …; activity change, % (test concentration not listed); AlphaScreen GST-Six1/His-Eya2 binding, biochemical; active compounds read low; AID 651725, 2012
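Six1/Eya2 binding was read as AlphaScreen signal after compounds were pinned into GST-Six1 plus His-tagged Eya2 (5X stock 250/500 nM) in pH 8.0 Tris/NaCl/TCEP buffer, beads added, then incubated 1 h, 37 C, dark.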
Akt phos inh: HTS Assay for Inhibitors of Akt Phophorylation: Primary Screen; Neuro2A IGF-stimulated pAkt S473 HTRF, 20 min; active compounds read low; AID 651550, 2012; activity change, % for hits at 50 µM; actives 0.32% (n = 360,000); in the data active means activity change below about -80%; inconclusive means mostly about -51% to -80%
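Neuro2A cells (4,500/well, DMEM with 0.5% FBS) were treated with compound at a single 50 µM final concentration, stimulated with 6 nM IGF for 20 min at 37 °C, and lysed. Phospho-Akt Ser473 was read by HTRF as 665/615 ratio ×10^4.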
PI4K2A block: qHTS for small molecular inhibitors of PI4K2A; Phosphatidylinositol 4-kinase type 2-alpha (Homo sapiens), Q9BTU6; purified PI4K2A, ADP-Glo luminescence, 1 h; active compounds read low; activity change, negative = inhibition, % at 76.9 µM; actives 0.13% (n = 420,000); in the data active means activity change below about -50%; inconclusive means mostly about -30% to -49%;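 further: -100% = wells without enzyme as full effect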
Target sequence (Q9BTU6 whole entry, looked up): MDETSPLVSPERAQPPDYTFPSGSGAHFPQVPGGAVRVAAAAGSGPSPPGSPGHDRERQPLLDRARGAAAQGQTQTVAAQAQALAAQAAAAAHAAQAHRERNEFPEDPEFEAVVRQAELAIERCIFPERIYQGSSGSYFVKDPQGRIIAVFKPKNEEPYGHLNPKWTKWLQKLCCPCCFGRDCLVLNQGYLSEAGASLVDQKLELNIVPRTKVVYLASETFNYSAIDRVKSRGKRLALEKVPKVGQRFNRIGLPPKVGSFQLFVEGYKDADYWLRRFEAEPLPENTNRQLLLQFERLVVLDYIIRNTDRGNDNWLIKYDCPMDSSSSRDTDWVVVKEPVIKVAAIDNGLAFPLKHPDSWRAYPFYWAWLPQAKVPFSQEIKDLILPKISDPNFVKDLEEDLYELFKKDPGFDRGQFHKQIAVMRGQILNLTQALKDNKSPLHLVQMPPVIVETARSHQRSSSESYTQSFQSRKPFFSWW
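PI4K2A activity was measured by ADP-Glo luminescence: enzyme (4 ug/mL stock) and phosphatidylinositol (1.2 mM stock) in Tris pH 7.5/MgCl2/EGTA/Triton X-100 buffer were reacted with ATP (300 microM stock) for one hour at ambient temperature.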
CtBP-E1A blk: qHTS Assay for Inhibitors of the CtBP/E1A Interaction | CtBP / adenovirus E1A interaction (AlphaScreen) | AlphaScreen GST-E1A/His-CtBP binding, 1536-well; active compounds read low | activity change, % (concentration not given with the values) | actives 0.49% (n = 340,000)
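Steps: dispense buffer (Tris pH 8.0, NaCl 300 mM, TCEP 1 mM, BSA, Tween 20); add 5X protein mix (GST-E1A, His-CtBP, 125 nM each); pin 23 nL compound; 2 h at 37 °C, dark; add 5X beads (50 ug/mL); 1 h; read.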
Starred values were filed as active, the others as inactive; i = inactive; u = inconclusive; x = not tested or not shown. Shown are actives, neighbours in structure and some others; about 1.8% of the full set was active somewhere. Unless noted, no stated cut-off is given here; in the data, active means activity change below about -65%; inconclusive means mostly about -30% to -63%; inactive means weaker than that. Unless noted, on the % scale 0 is the no-effect control and ±100 the full control effect.

SMILES	PI5P4Ka inh	Six1-Eya2 inh	Akt phos inh	PI4K2A block	CtBP-E1A blk
CCN(CC)C(=O)C1=C(C)N(Cc2ccc(C(C)(C)C)cc2)C(=O)C(CC(=O)NC2CCCCC2)C1 (configuration not stated)	1	7	i	-2	1
COc1ccc(O)c(/C=N/NC(=O)c2cccc(N3CCCC3=O)c2)c1	0	u	i	-5	u
O=C(/C=C/c1ccco1)N1CCC(Cc2ccccc2)CC1	-57*	-17	i	-5	-9
Cc1cccc(N=C2NC(=O)/C(=C/c3cccn3C)S2)c1C	-72*	-28	i	-6	-15
Cc1c(C(=O)OCC2CCCO2)[nH]c2c1C(=O)CC(c1ccco1)C2 (configuration not stated)	-76*	-24	i	-54*	4
O=C1C(Cl)=C(NCCc2ccccc2)C(=O)c2ccccc21	-85*	-76*	i	-10	-79*
O=C(c1cc(Cl)nc2ccccc12)N1CCN(S(=O)(=O)c2ccccc2[N+](=O)[O-])CC1	0	-9	i	-2	-2
CCOC(=O)CSc1ncnc2c1sc1nc(N3CCOCC3)c3c(c12)CCCC3	-10	1	-84%*	4	8
Cc1cc(N)n2nc(-c3ccccc3)cc2n1	-22	-11	i	-54*	2
COc1cc(/C=C2/C(=O)NN(c3cccc(C)c3)C2=O)cc([N+](=O)[O-])c1O	-62*	13	i	-6	x
COc1ccc(OC)c(S(=O)(=O)Nc2ccc3oc4c(c3c2)C(=O)CCC4)c1	12	-6	i	0	-2
C=CCNc1nc(C(=O)OCC(=O)c2cccc(Br)c2)cs1	-59*	u	i	-8	-10
O=C1C(=Cc2ccccc2O)SC(=S)N1CCCN1CCOCC1	-69*	-22	i	-4	4
COc1ccc(/C=N/n2cnnc2SCCO)cc1OC	-3	-1	i	-2	0
O=C(/C=C/c1ccccc1)OCC(=O)N1CCN(c2ccccc2)CC1	-3	-1	i	1	1
O=C(Oc1cccc2cccnc12)c1ccccc1	x	x	x	-2	x
CCOc1cc(C2NC(=O)NC(C)=C2C(=O)OCc2ccccc2)ccc1O (configuration not stated)	x	-69*	i	0	6
C=CCn1c(C)cc(-c2csc(N)n2)c1C	x	-12	x	-8	-27
O=C(Cn1cnc2ccccc21)N/N=C/C(Br)=C/c1ccccc1	6	0	i	-5	-83*
N#Cc1cccc(-c2nnc(SCc3ccccc3C#N)o2)c1	-2	0	i	3	0
NC(=S)N=Nc1c(O)[nH]c2ccc(F)cc12	-10	-80*	i	-5	13
COc1ccc(NC(=O)CCc2c(C)nc3nc(C)nn3c2C)cc1	-1	-2	-118%*	0	-4
COc1ccccc1Nc1nc(-c2c(C)[nH]c3ccccc23)cs1	-3	-12	i	0	5
O=[N+]([O-])c1ccc(O)c(/C=N/Nc2nc3ccccc3[nH]2)c1	6	-92*	i	-3	-97*
CN(C)C/C=C/C(=O)Nc1cccc(-c2c[nH]c3ncnc(Oc4ccc(NC(=O)CC(=O)Nc5ccc(F)cc5)cc4F)c23)c1	-50*	1	i	-4	0
SMILES	PI5P4Ka inh	Six1-Eya2 inh	Akt phos inh	PI4K2A block	CtBP-E1A blk
NC(=O)COC(=O)c1cccc(S(=O)(=O)N2CCN(c3ccccc3)CC2)c1	-2	0	i	-3	x
CC(=O)Nc1cccc(-c2cc(NC(C)=O)c3ncc(-c4cccc(C(C)=O)c4)n3c2)c1	-11	-13	i	2	-10
Cc1csc(NC(=O)CN(C)S(=O)(=O)c2cccc3cccnc23)n1	-4	2	i	-5	-2
COc1ccc(/C=C/C(=O)Nc2ccc(S(=O)(=O)Nc3cc(C)nc(C)n3)cc2)cc1OC	-5	-9	i	-11	-23
O=C1C2Sc3[nH]c(=O)sc3C(c3ccccc3)C2C(=O)N1c1ccccc1 (configuration not stated)	7	-1	i	-11	3
COc1ccc(C(=O)Nc2ccccn2)cc1S(=O)(=O)N1CCOCC1	5	0	i	-3	2
O=C(O)c1cccc(N/N=C(\N=Nc2ccccc2)c2ccccc2)c1	8	u	i	-18	u
CC1=C(C(=O)OCc2ccccc2)C(c2ccsc2)C(C#N)=C(N)O1 (configuration not stated)	-9	16	i	u	0
O=C(O)COc1ccc(/C=N/NC(=O)COc2nsnc2N2CCOCC2)cc1	-2	2	i	1	3
C/C(=N/Nc1ccccc1[N+](=O)[O-])c1ccc(C)c([N+](=O)[O-])c1	-5	-4	i	7	-2
Cc1cc(C)n(CC(=O)N/N=C/c2cc([N+](=O)[O-])ccc2O)n1	-7	-88*	i	7	-91*
Cc1nc(N/N=C/c2ccc(O)cc2O)cc(N2CCOCC2)n1	-5	-79*	i	-7	-93*
O=C(NCCO)c1cc2cc(Cl)cc(Cl)c2oc1=O	u	-3	i	-14	1
COCCn1c(SCC(=O)Nc2cccnc2Cl)nc2cc(Cl)ccc2c1=O	7	-1	i	2	-8
COc1cc(/C=C/c2[nH]c(=O)[nH]c(=O)c2[N+](=O)[O-])ccc1OCCC(C)C	u	-3	i	0	x
CCOc1ccc(C2CC(=O)NC3=C2C(=O)CCC3)cc1Cl (configuration not stated)	1	1	-107%*	6	11
Cc1ccc2nc(NC(=O)CN(C)S(=O)(=O)c3cccc4nsnc34)sc2c1	0	-11	-101%*	-5	-13
COc1ccc(C2/C=C\CNCC(=O)N2Cc2ccc(F)cc2)cc1 (configuration not stated)	-15	-2	i	4	3
CCCCNc1c([N+](=O)[O-])cc(C)cc1[N+](=O)[O-]	x	-67*	i	3	-25
CCN(CC)C(=O)c1cccc(NC(=O)CCc2nc3sc4c(c3c(=O)[nH]2)CCCC4)c1	-23	-2	i	-3	-8
S=c1[nH]c2ccccc2n1CCc1ccncc1	0	0	i	9	6
COc1ccc(/C=C/C(=O)Oc2ccc(/C=N/NC(=O)c3ccccc3)cc2)cc1OC	-2	2	i	6	-75*
CC(=O)c1c(C)[nH]c(C(=O)OCC(=O)NNC(=O)c2ccc([N+](=O)[O-])cc2)c1C	-8	-7	i	-5	-9
O=C(c1ccccc1)c1ccc(C(=O)N2CCN(c3ccccc3O)CC2)cc1	-4	-15	i	-5	-4
